# Results as given in the supplement of paper PMC4466140.
# B1: unnamed (peptide)
# chain: DTFLPPPPPPPSNFE
# B2: unnamed (peptide)
# chain: GKFIPSRPAPKPPSS
# Molecular target: SpBzz1-D2
# Assay: SPOT peptide array binding signal intensity (averaged, normalized) (arbitrary units (background-subtracted, floor 0; scale differs between SH3 domains)); higher = stronger binding of the SH3 domain to the peptide
# Summary of the method: (§1)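 Binding signal refers to normalized, background-subtracted spot intensity averaged over replicates, expressed in arbitrary units that differ between domains. GST-fused SH3 domains from four yeast species were incubated at 10 μg/ml overnight at 4°C on cellulose membranes of synthetic 15-mer peptides with cysteines replaced by serines. Bound protein was detected with anti-GST antibody, an HRP anti-mouse secondary and luminol, and quantified with Genespotter.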
row,Binder,SPOT peptide array binding signal intensity
1,B1,6.5
2,B2,9.5

# Molecular target: SpCyk3
# Assay: as above
# Summary of the method: as §1
row,Binder,SPOT peptide array binding signal intensity
1,B1,≤ 0
2,B2,5

# Molecular target: SpHof1
# Assay: as above
# Summary of the method: as §1
row,Binder,SPOT peptide array binding signal intensity
1,B1,≤ 0
2,B2,77.5

# Molecular target: SpHof1-2
# Assay: as above
# Summary of the method: as §1
row,Binder,SPOT peptide array binding signal intensity
1,B1,6.75
2,B2,33

# Molecular target: SpHof1-3
# Assay: as above
# Summary of the method: as §1
row,Binder,SPOT peptide array binding signal intensity
1,B1,≤ 0
2,B2,94.8

# Molecular target: SpHse1
# Assay: as above
# Summary of the method: as §1
row,Binder,SPOT peptide array binding signal intensity
1,B1,12.5
2,B2,180

# Molecular target: SpLsb1
# Assay: as above
# Summary of the method: as §1
row,Binder,SPOT peptide array binding signal intensity
1,B1,≤ 0
2,B2,98.8

# Molecular target: SpLsb4
# Assay: as above
# Summary of the method: as §1
row,Binder,SPOT peptide array binding signal intensity
1,B1,≤ 0
2,B2,600

# Molecular target: SpMyo1
# Assay: as above
# Summary of the method: as §1
row,Binder,SPOT peptide array binding signal intensity
1,B1,1100
2,B2,2900

# Molecular target: SpNbp2
# Assay: as above
# Summary of the method: as §1
row,Binder,SPOT peptide array binding signal intensity
1,B1,≤ 0
2,B2,850

# Molecular target: SpPex13
# Assay: as above
# Summary of the method: as §1
row,Binder,SPOT peptide array binding signal intensity
1,B1,≤ 0
2,B2,22

# Molecular target: SpRvs167
# Assay: as above
# Summary of the method: as §1
row,Binder,SPOT peptide array binding signal intensity
1,B1,2
2,B2,90

# Molecular target: SpSla1-D1-D2
# Assay: as above
# Summary of the method: as §1
row,Binder,SPOT peptide array binding signal intensity
1,B1,≤ 0
2,B2,≤ 0

# Molecular target: SpSla1-D3
# Assay: as above
# Summary of the method: as §1
row,Binder,SPOT peptide array binding signal intensity
1,B1,≤ 0
2,B2,3.5

# Molecular target: AgAbp1
# Assay: as above
# Summary of the method: as §1
row,Binder,SPOT peptide array binding signal intensity
1,B2,978

# Molecular target: AgBbc1
# Assay: as above
# Summary of the method: as §1
row,Binder,SPOT peptide array binding signal intensity
1,B2,1050

# Molecular target: AgBem1-D1
# Assay: as above
# Summary of the method: as §1
row,Binder,SPOT peptide array binding signal intensity
1,B2,328

# Molecular target: AgBzz1-D1
# Assay: as above
# Summary of the method: as §1
row,Binder,SPOT peptide array binding signal intensity
1,B2,46

# Molecular target: AgBzz1-D2
# Assay: as above
# Summary of the method: as §1
row,Binder,SPOT peptide array binding signal intensity
1,B2,37

# Molecular target: AgCyk3
# Assay: as above
# Summary of the method: as §1
row,Binder,SPOT peptide array binding signal intensity
1,B2,2

# Molecular target: AgFus1
# Assay: as above
# Summary of the method: as §1
row,Binder,SPOT peptide array binding signal intensity
1,B2,≤ 0

# Molecular target: AgHof1
# Assay: as above
# Summary of the method: as §1
row,Binder,SPOT peptide array binding signal intensity
1,B2,51.8

# Molecular target: AgHse1
# Assay: as above
# Summary of the method: as §1
row,Binder,SPOT peptide array binding signal intensity
1,B2,8

# Molecular target: AgLsb1
# Assay: as above
# Summary of the method: as §1
row,Binder,SPOT peptide array binding signal intensity
1,B2,218

# Molecular target: AgLsb4
# Assay: as above
# Summary of the method: as §1
row,Binder,SPOT peptide array binding signal intensity
1,B2,19

# Molecular target: AgMyo5
# Assay: as above
# Summary of the method: as §1
row,Binder,SPOT peptide array binding signal intensity
1,B2,1850

# Molecular target: AgNbp2
# Assay: as above
# Summary of the method: as §1
row,Binder,SPOT peptide array binding signal intensity
1,B2,4160

# Molecular target: AgRvs167
# Assay: as above
# Summary of the method: as §1
row,Binder,SPOT peptide array binding signal intensity
1,B2,2.83

# Molecular target: AgSho1
# Assay: as above
# Summary of the method: as §1
row,Binder,SPOT peptide array binding signal intensity
1,B2,17

# Molecular target: AgSla1-D1-D2
# Assay: as above
# Summary of the method: as §1
row,Binder,SPOT peptide array binding signal intensity
1,B2,35

# Molecular target: AgSla1-D3
# Assay: as above
# Summary of the method: as §1
row,Binder,SPOT peptide array binding signal intensity
1,B2,9.25

# Molecular target: CaAbp1-D1
# Assay: as above
# Summary of the method: as §1
row,Binder,SPOT peptide array binding signal intensity
1,B2,922

# Molecular target: CaAbp1-D2
# Assay: as above
# Summary of the method: as §1
row,Binder,SPOT peptide array binding signal intensity
1,B2,764

# Molecular target: CaBbc1
# Assay: as above
# Summary of the method: as §1
row,Binder,SPOT peptide array binding signal intensity
1,B2,1370

# Molecular target: CaBem1-D1
# Assay: as above
# Summary of the method: as §1
row,Binder,SPOT peptide array binding signal intensity
1,B2,2020

# Molecular target: CaBzz1-D1
# Assay: as above
# Summary of the method: as §1
row,Binder,SPOT peptide array binding signal intensity
1,B2,1860

# Molecular target: CaBzz1-D2
# Assay: as above
# Summary of the method: as §1
row,Binder,SPOT peptide array binding signal intensity
1,B2,808

# Molecular target: CaCyk3
# Assay: as above
# Summary of the method: as §1
row,Binder,SPOT peptide array binding signal intensity
1,B2,88.5

# Molecular target: CaFus1
# Assay: as above
# Summary of the method: as §1
row,Binder,SPOT peptide array binding signal intensity
1,B2,54.5

# Molecular target: CaHof1
# Assay: as above
# Summary of the method: as §1
row,Binder,SPOT peptide array binding signal intensity
1,B2,0.5

# Molecular target: CaHse1
# Assay: as above
# Summary of the method: as §1
row,Binder,SPOT peptide array binding signal intensity
1,B2,≤ 0

# Molecular target: CaLsb1
# Assay: as above
# Summary of the method: as §1
row,Binder,SPOT peptide array binding signal intensity
1,B2,≤ 0

# Molecular target: CaLsb4
# Assay: as above
# Summary of the method: as §1
row,Binder,SPOT peptide array binding signal intensity
1,B2,53

# Molecular target: CaMyo5
# Assay: as above
# Summary of the method: as §1
row,Binder,SPOT peptide array binding signal intensity
1,B2,24

# Molecular target: CaNbp2
# Assay: as above
# Summary of the method: as §1
row,Binder,SPOT peptide array binding signal intensity
1,B2,3600

# Molecular target: CaRvs167
# Assay: as above
# Summary of the method: as §1
row,Binder,SPOT peptide array binding signal intensity
1,B2,26.2

# Molecular target: CaRvs167-3
# Assay: as above
# Summary of the method: as §1
row,Binder,SPOT peptide array binding signal intensity
1,B2,3.25

# Molecular target: CaSho1
# Assay: as above
# Summary of the method: as §1
row,Binder,SPOT peptide array binding signal intensity
1,B2,36

# Molecular target: CaSla1-D1-D2
# Assay: as above
# Summary of the method: as §1
row,Binder,SPOT peptide array binding signal intensity
1,B2,684

# Molecular target: CaSla1-D3
# Assay: as above
# Summary of the method: as §1
row,Binder,SPOT peptide array binding signal intensity
1,B2,14.5

# Molecular target: ScAbp1
# Assay: as above
# Summary of the method: as §1
row,Binder,SPOT peptide array binding signal intensity
1,B2,127

# Molecular target: ScBbc1
# Assay: as above
# Summary of the method: as §1
row,Binder,SPOT peptide array binding signal intensity
1,B2,552

# Molecular target: ScBem1-D1
# Assay: as above
# Summary of the method: as §1
row,Binder,SPOT peptide array binding signal intensity
1,B2,1

# Molecular target: ScBzz1-D1
# Assay: as above
# Summary of the method: as §1
row,Binder,SPOT peptide array binding signal intensity
1,B2,39

# Molecular target: ScBzz1-D2
# Assay: as above
# Summary of the method: as §1
row,Binder,SPOT peptide array binding signal intensity
1,B2,25

# Molecular target: ScCyk3
# Assay: as above
# Summary of the method: as §1
row,Binder,SPOT peptide array binding signal intensity
1,B2,2

# Molecular target: ScFus1
# Assay: as above
# Summary of the method: as §1
row,Binder,SPOT peptide array binding signal intensity
1,B2,≤ 0

# Molecular target: ScHof1
# Assay: as above
# Summary of the method: as §1
row,Binder,SPOT peptide array binding signal intensity
1,B2,8.25

# Molecular target: ScHse1
# Assay: as above
# Summary of the method: as §1
row,Binder,SPOT peptide array binding signal intensity
1,B2,74

# Molecular target: ScLsb1
# Assay: as above
# Summary of the method: as §1
row,Binder,SPOT peptide array binding signal intensity
1,B2,175

# Molecular target: ScLsb2
# Assay: as above
# Summary of the method: as §1
row,Binder,SPOT peptide array binding signal intensity
1,B2,161

# Molecular target: ScLsb3
# Assay: as above
# Summary of the method: as §1
row,Binder,SPOT peptide array binding signal intensity
1,B2,508

# Molecular target: ScLsb4
# Assay: as above
# Summary of the method: as §1
row,Binder,SPOT peptide array binding signal intensity
1,B2,13.5

# Molecular target: ScMyo3
# Assay: as above
# Summary of the method: as §1
row,Binder,SPOT peptide array binding signal intensity
1,B2,3530

# Molecular target: ScMyo5
# Assay: as above
# Summary of the method: as §1
row,Binder,SPOT peptide array binding signal intensity
1,B2,3480

# Molecular target: ScNbp2
# Assay: as above
# Summary of the method: as §1
row,Binder,SPOT peptide array binding signal intensity
1,B2,5410

# Molecular target: ScPex13
# Assay: as above
# Summary of the method: as §1
row,Binder,SPOT peptide array binding signal intensity
1,B2,1460

# Molecular target: ScRvs167
# Assay: as above
# Summary of the method: as §1
row,Binder,SPOT peptide array binding signal intensity
1,B2,274

# Molecular target: ScSho1
# Assay: as above
# Summary of the method: as §1
row,Binder,SPOT peptide array binding signal intensity
1,B2,66.5

# Molecular target: ScSla1-D1-D2
# Assay: as above
# Summary of the method: as §1
row,Binder,SPOT peptide array binding signal intensity
1,B2,652

# Molecular target: ScSla1-D3
# Assay: as above
# Summary of the method: as §1
row,Binder,SPOT peptide array binding signal intensity
1,B2,156

# Molecular target: SpAbp1-D1
# Assay: as above
# Summary of the method: as §1
row,Binder,SPOT peptide array binding signal intensity
1,B2,187

# Molecular target: SpBbc1
# Assay: as above
# Summary of the method: as §1
row,Binder,SPOT peptide array binding signal intensity
1,B2,46.5

# Molecular target: SpBzz1-D1
# Assay: as above
# Summary of the method: as §1
row,Binder,SPOT peptide array binding signal intensity
1,B2,735
